Results from PubChem BioAssay (Tox21).
Inconclusive results are not listed. Entries that show only a call come without a potency. Unmarked numbers belong to inactive results. Calls of active or inactive are those of the source. Calls come from the whole dose curve; as a rule, active = well fitted cell-killing curve with a large enough effect in the repeat runs; inconclusive = weak or mixed curves, or effect the other way; inactive = flat fitted curve, though single readings scatter.

experiment: qHTS RealTime-Glo MT Cell Viability Assay in HepG2 cells - 0 hour (AID 1224889); settings: RealTime-Glo luminescence; series mostly up to 76.8 µM; activity change, negative = cytotoxicity: at the top concentration; note: nearly all actives have a fitted effect of over 50% in size
From the text: U.S. Tox21 Program National Center for Advancing Translational Sciences [NCATS] NIH Chemical Genomics Center [NCGC] U.S. Environmental Protection Agency [EPA] National Institutes of Environmental Health Sciences [NIEHS] National Toxicology Program [NTP] U.S. Food and Drug Administration [FDA] Tox21 Assay Overview: Measure of cell viability is critical in the cell-base assay. Analysis of cell viability is necessary for the characterization of cell responses to cytotoxic drugs and environmental stress. A RealTime-Glo MT Cell Viability Assay to monitor cell viability in real time of continues cell culture during 40 hours of compound treatment was used to screen Tox21 10K library compounds in HepG2 cells. The RealTime-Glo MT Cell Viability Assay is a nonlytic, homogeneous, bioluminescent method to measure cell viability in real time using a simple, plate-based method. The assay involves adding NanoLuc luciferase and a cell-permeant prosubstrate to cells in culture. Viable cells reduce the proprietary prosubstrate to generate a substrate for NanoLuc luciferase. This substrate diffuses from cells into the surrounding culture medium, where it is rapidly used by the NanoLuc Enzyme to produce a luminescent signal. The signal correlates with the number of viable cells, making the assay well suited for cytotoxicity studies.
Tox21 Assay Protocol Summary: The mixture of HepG2 cell suspension and reagents were dispensed at 600cells/6 ul/well in 1536-well tissue culture treated black solid bottom plates using a Multidrop dispenser. After the assay plates were incubated at a 37 C/5% CO2 incubator for 5 hours, 23 nL of compounds dissolved in DMSO, positive and negative controls was transferred to the assay plate by a pintool work station. The plates were incubated at 37 C for 40 hours. The luminescence intensity were measured at 0h, 8h, 16h, 24h, 32h and 40h time points using ViewLux plate reader during compound treatment.

| Compound | Potency | activity change, negative = cytotoxicity |
| --- | --- | --- |
| Nc1ccc(-c2ccccc2)cc1 | inactive | – |
| CC(C)NC(C)C | inactive | – |
| CCCCC(CC)COC(=O)Cl (stereo not given) | inactive | – |
| CC(C)N(C(=O)SCC(Cl)=C(Cl)Cl)C(C)C | inactive | – |
| CCCCCCOC(=O)c1ccccc1C(=O)OCCCCCC | inactive | – |
| CCc1cccc(CC)c1N(COC)C(=O)CCl | inactive | – |
| CCC(C)c1cc([N+](=O)[O-])cc([N+](=O)[O-])c1O (stereo not given) | – | -1.16% |
| CC(C)(OOC(C)(C)c1ccccc1)c1ccccc1 | inactive | – |
| c1ccc(N=Nc2ccccc2)cc1 | inactive | – |
| CCOP(=S)(OCC)O/N=C(\C#N)c1ccccc1 | – | -9.18% [at 35.3 µM] |
| c1ccc(-c2cccc(-c3ccccc3)c2)cc1 | inactive | – |
| CC(C)Oc1cc(-n2nc(C(C)(C)C)oc2=O)c(Cl)cc1Cl | inactive | – |
| c1ccc(P(c2ccccc2)c2ccccc2)cc1 | inactive | – |
| S=C1NCCN1 | inactive | – |
| Cc1ccc(OP(=O)(Oc2ccc(C)cc2)Oc2ccc(C)cc2)cc1 | inactive | – |
| C1=Cc2cccc3cccc1c23 | inactive | – |
| CCC(CC)Nc1c([N+](=O)[O-])cc(C)c(C)c1[N+](=O)[O-] | inactive | – |
| Brc1ccc(Oc2cc(Br)c(Br)cc2Br)c(Br)c1 | inactive | – |
| CNC(=O)Oc1cccc2c1OC(C)(C)O2 | inactive | – |
| Nc1ccc(Cl)cc1N | inactive | – |

| Compound | Potency | activity change, negative = cytotoxicity |
| --- | --- | --- |
| CCC(C)(c1ccc(O)cc1)c1ccc(O)cc1 | inactive | – |
| CC(O)CCO (stereo not given) | inactive | – |
| CCN(CC)C(=O)/C(Cl)=C(\C)OP(=O)(OC)OC | inactive | – |
| c1nc[nH]n1 | inactive | – |
| Nc1cccnc1 | inactive | – |
| Nn1cnnc1 | inactive | – |
| C=C(C)C(=O)OCC1CO1 (stereo not given) | inactive | – |
| OCC(O)CO | inactive | – |
| C#CCOS(=O)OC1CCCCC1Oc1ccc(C(C)(C)C)cc1 (stereo not given) | inactive | – |
| CC(C)(c1cc(Cl)c(O)c(Cl)c1)c1cc(Cl)c(O)c(Cl)c1 | inactive | – |
| N#CCCCl | inactive | – |
| CN(C)c1ccc(C(=O)c2ccc(N(C)C)cc2)cc1 | inactive | – |
| O=C1C=CC(=O)C=C1 | inactive | – |
| C=CCc1ccc2c(c1)OCO2 | inactive | – |
| CCOc1cc(Oc2ccc(C(F)(F)F)cc2Cl)ccc1[N+](=O)[O-] | inactive | – |
| COP(=S)(OC)Oc1ccc([N+](=O)[O-])cc1 | inactive | – |
| O=P(O)(O)CCCl | inactive | – |
| Oc1c(Cl)c(Cl)c(Cl)c(Cl)c1Cl | inactive | – |
| Nc1c(Cl)cc([N+](=O)[O-])cc1Cl | inactive | – |
| Cc1cccc(N)c1N | inactive | – |
